The text below walks through data of PMC8384837, “Expanding the binding specificity for RNA recognition by a PUF domain”.

Chain of PUM1 PUF domain R8-CYR (Q14671 828-1176 N1122C/Q1126R): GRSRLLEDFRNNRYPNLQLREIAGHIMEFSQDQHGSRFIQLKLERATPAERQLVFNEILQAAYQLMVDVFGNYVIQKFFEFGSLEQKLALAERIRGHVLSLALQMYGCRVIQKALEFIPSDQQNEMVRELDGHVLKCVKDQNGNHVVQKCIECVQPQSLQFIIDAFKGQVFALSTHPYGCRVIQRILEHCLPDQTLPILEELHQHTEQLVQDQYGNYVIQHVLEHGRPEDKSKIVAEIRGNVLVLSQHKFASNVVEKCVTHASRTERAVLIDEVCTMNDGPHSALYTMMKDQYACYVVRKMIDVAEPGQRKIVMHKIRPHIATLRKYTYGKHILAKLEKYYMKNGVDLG
Chain of PUM1 PUF domain R5-TRV (Q14671 828-1176 C1007T/Q1011V): as the sequence (Q14671 828-1176 N1122C/Q1126R) above, with C180T, Q184V, C295N, R299Q counted along it

The target of the first assay is PUM1 PUF domain R5-TRV (Homo sapiens, UniProt Q14671 828-1176, C1007T;Q1011V). The experiment in a line: yeast three-hybrid, YBZ-1, SC-Leu-His + 0.5 mM 3-AT, 4 days. The following applies: tags: N-Gal4 AD-HA kept; label: inside an RPR1-promoter hybrid RNA with tandem MS2 sites; ssRNA. The method, boiled down:
(§1)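 A centromeric plasmid in strain YBZ-1 co-expressed Pumilio-1 PUF domain libraries, randomized at the three base-contacting residues of each repeat, with matching RNA elements; the strain carries a LexA–MS2 coat fusion and a HIS3 reporter. After four days on SC-Leu (input) or SC-Leu-His + 0.5 mM 3-AT (selection), the repeat regions were PCR-amplified and Illumina-sequenced. The interaction score is the log change in variant frequency from input to selection, using log2 and a pseudocount of 1 where absent.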
“GGCUAGAACUAGUGGAUCCCCCGGCGCCCGGCGGCUCGAGCCCGGGUAAGUGUGAAUAGUCUGCAUGCCGCCGGGCGCCAUGCCUGCAGGUCGACUCUAGAAAACAUG”: the binding signal was 3.38 log2 enrichment (interaction score).

Regarding “GGCUAGAACUAGUGGAUCCCCCGGCGCCCGGCGGCUCGAGCCCGGGUAAGUGUUAAUAGUCUGCAUGCCGCCGGGCGCCAUGCCUGCAGGUCGACUCUAGAAAACAUG”, the binding signal is 3.28 log2 enrichment (interaction score).

Regarding “GGCUAGAACUAGUGGAUCCCCCGGCGCCCGGCGGCUCGAGCCCGGGUAAGUGUAAAUAGUCUGCAUGCCGCCGGGCGCCAUGCCUGCAGGUCGACUCUAGAAAACAUG”, the binding signal was 4.29 log2 enrichment (interaction score).

The next assay has as its target PUM1 PUF domain R8-CYR (Homo sapiens, UniProt Q14671 828-1176, N1122C;Q1126R). The description is as above. As to conditions: tags: N-Gal4 AD-HA kept; label: inside an RPR1-promoter hybrid RNA with tandem MS2 sites; ssRNA. The method, boiled down:
as §1
As for “GGCUAGAACUAGUGGAUCCCCCGGCGCCCGGCGGCUCGAGCCCGGGUAAGCGUAAAUAGUCUGCAUGCCGCCGGGCGCCAUGCCUGCAGGUCGACUCUAGAAAACAUG”, the binding signal is 4.19 log2 enrichment (interaction score). The same measure, in the same setting: the result for “GGCUAGAACUAGUGGAUCCCCCGGCGCCCGGCGGCUCGAGCCCGGGUAAGGGUAAAUAGUCUGCAUGCCGCCGGGCGCCAUGCCUGCAGGUCGACUCUAGAAAACAUG” reads 2.63 log2 enrichment (interaction score). Turning to “GGCUAGAACUAGUGGAUCCCCCGGCGCCCGGCGGCUCGAGCCCGGGUAAGUGUAAAUAGUCUGCAUGCCGCCGGGCGCCAUGCCUGCAGGUCGACUCUAGAAAACAUG”, the binding signal is 4.59 log2 enrichment (interaction score).
